A selection: hits, their analogues and other compounds. The true share with any hit is near 12%.
Sm TGR block: inhibitors of Schistosoma mansoni thioredoxin glutathione reductase; purified TGR, DTNB reduction, TNB absorbance 405 nm; Potency, µM (series often up to 114 µM), usual class: inhibitors; hit rate 3% among 360,000; AID 485364; also: nearly all actives have a fitted effect of over 60% in size
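First, TGR (20 nM dispensed) and NADPH were mixed with compound. Second, a 15 min room-temperature incubation followed. Third, further NADPH and then DTNB were added to start the reaction. Finally, TNB absorbance was monitored kinetically.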
Pf growth 96h: P. falciparum growth inhibition at 96 hour, primary screen for plastid delayed-death inhibitors; P. falciparum luciferase reporter growth, 96 h; Potency, µM (highest dose often 28.7 µM), actives largely listed as inhibitors; hit rate 6.9% among 320,000; AID 504834
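Two parasite generations (96 h, 37 C, 5% CO2) of compound exposure in infected erythrocytes (0.05% parasitemia, 2% hematocrit). Luciferase-reporter P. falciparum; decreased luminescence indicates inhibited growth, aimed at apicoplast-acting delayed death.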
SARS PLpro yeast: blocks SARS-CoV papain-like protease in a yeast assay. S. cerevisiae expressing SARS-CoV PLpro, growth rescue. Potency, µM (top dose mostly 32.9 µM), hits mostly activators. hit rate 0.19% among 330,000. AID 485353; calls by dose curve; also: nearly all actives have a fitted effect of over 55% in size
Pf growth 48h: P. falciparum growth inhibition at 48 hours (one generation). P. falciparum luciferase growth in erythrocytes, 48 h. Potency, µM (top dose mostly 28.7 µM), hits mostly inhibitors. hit rate 5.9% among 310,000
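Luminescence readout; reporter = integrated firefly luciferase in P. falciparum. RBC culture at 2% hematocrit, 0.1% parasitemia final, 37 C/5% CO2; decreased signal taken as growth inhibition.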
Numbers stand for hits; - = inactive; ? = inconclusive; . = no result shown. Unless noted, calls follow the shape of the dose curve; as a rule, active = well fitted curve in the direction sought with a large enough effect; inconclusive = small, poorly fitted or top-dose-only effect, or another doubt; inactive = no such curve, though single readings can be large; an effect the other way counts as inactive or inconclusive.

SMILES	Sm TGR block	Pf growth 96h	SARS PLpro yeast	Pf growth 48h
CCC(C)c1ccc(S(=O)(=O)N2CCN(S(=O)(=O)c3ccc(NC(C)=O)cc3)CC2)cc1 (stereo unspecified)	-	?	-	-
O=C1c2ccccc2[C@@H]2C[C@@H](O)[C@H](Nc3cccc(C(F)(F)F)c3)CCN12	.	.	-	.
Cc1cc2c(cc(C(=O)NCCCN3CCOCC3)n2Cc2ccc(Cl)cc2)o1	35µM	-	-	?
COc1ccc(C(=O)NCC(c2ccco2)S(=O)(=O)c2ccc(F)cc2)cc1 (stereo unspecified)	-	.	.	.
COC(=O)c1ccc(OCC2c3cc(OC)c(OC)cc3CCN2C(=O)c2ccc(F)cc2)cc1 (stereo unspecified)	-	.	.	.
CC(Oc1ccc(Cl)cc1Cl)C(=O)Nc1ccc(N2CCN(C)CC2)cc1 (stereo unspecified)	-	-	-	13µM
COc1ccc(C(=O)CCN2CCN(c3ccccc3F)CC2)cc1	0.79µM	-	-	-
CCOC(=O)CSc1nc2c(sc(=S)n2-c2ccccc2)c(=O)n1-c1ccc(OC)cc1OC	-	-	-	10µM
CC(=O)N1CCN(CC(=O)c2ccc(Br)cc2)CC1	-	-	-	-
O=C(NCCCC1CCCC1)C1CCC(=O)N(Cc2cccc(C(F)(F)F)c2)C1 (stereo unspecified)	-	12µM	-	-
O=C1/C(=C/c2cccnc2)CC/C1=C\c1cccnc1	-	?	-	?
O=C(CCN1CCN(c2ccc(Cl)cc2)CC1)Nc1ccccc1F	-	2.9µM	-	-
CC(C)/C=C1\CC/C(=C\c2cccnc2)C1=O	25µM	-	-	?
CC(C)CC(=O)Nc1c2c(nn1-c1cccc(Cl)c1)CS(=O)(=O)C2	-	-	-	-
Cn1c(=O)n(C)c2cc(NS(=O)(=O)c3ccc(Br)s3)ccc21	-	9.28µM	-	-
CCOC(=O)c1cc2c(=O)n3cccc(C)c3nc2n(CC(C)C)c1=NC(=O)c1ccco1	-	3.7µM	-	?
Cc1ccc2c(c1)=C(c1ccccc1)N(O)CC(=O)N=2	-	-	-	-
Cc1ccc(C)c(S(=O)(=O)N2CCN(C(=O)C3CC3C)CC2)c1 (stereo unspecified)	-	-	-	?
O=C(c1ccc(Cl)cc1)c1c[nH]c(C(=O)NNc2ccccc2)c1	-	-	-	-
CC(C)(C)c1ccc(C(=O)N2CCCCCC2=O)cc1	-	-	-	5.2µM
O=c1[nH]c(Cc2ccccc2Cl)nc2ccccc12	?	9.28µM	-	-
CC(=O)N/N=C/c1cc([N+](=O)[O-])ccc1OCCOc1ccccc1	-	6.6µM	-	-
Cc1ccc(S(=O)(=O)N(CC(=O)NCC2CCCO2)Cc2ccc(F)cc2)cc1 (stereo unspecified)	-	-	-	?
CCCC(=O)Oc1ccc(C2NC(=O)c3ccccc3O2)cc1OC (stereo unspecified)	-	-	-	-
CCOc1cc(/C=C2/COc3ccccc3C2=O)ccc1OCC(=O)N(C)C	32µM	?	-	-
SMILES	Sm TGR block	Pf growth 96h	SARS PLpro yeast	Pf growth 48h
COC(=O)c1cccc(-n2c(C)cc(C=O)c2C)c1C	-	?	-	-
CNc1ccccc1NC(=O)C1CCCN1C(=O)OCc1ccccc1 (stereo unspecified)	-	?	-	-
COc1cnc(SC(C)C)[nH]c1=O	-	-	-	-
CCOC(=O)c1cc2c(=O)n3cccc(C)c3nc2n(Cc2ccco2)c1=NC(=O)c1ccccc1	-	12µM	-	?
Cc1cc(C(F)F)n2nc(C(=O)Nc3ccc(F)c(Cl)c3)nc2n1	-	.	.	.
Cc1ccc(NC(=O)CC(C)S(=O)(=O)c2ccc3c(c2)NC(=O)CO3)c(C)c1 (stereo unspecified)	-	.	.	.
O=c1[nH]c(Cc2ccccc2)nc2ccccc12	-	-	-	-
COc1ccc(C2C(C(=O)Nc3ccccc3)=C(C)Nc3nc(-c4ccccc4Cl)nn32)cc1OC (stereo unspecified)	-	.	.	.
O=C(C[n+]1cccc(CNC(=O)c2ccc(OC(F)F)cc2)c1)Nc1cc(C(F)(F)F)ccc1Cl	-	0.93µM	-	1.7µM
O=C(N/N=C/c1cc([N+](=O)[O-])ccc1O)c1ccc(COc2ccc3c(c2)CCC3)o1	-	9.3µM	-	?
COC(=O)c1ccc(C(=O)N2CCCC(Nc3ccc(F)c(F)c3)C2)cc1 (stereo unspecified)	-	-	-	-
Cc1ccc(CNC(=O)c2cc3c(=O)n4cccc(C)c4nc3s2)cc1	-	.	.	.
CC(C)CC1c2[nH]c3ccccc3c2CCN1C(=O)c1cnccn1 (stereo unspecified)	-	?	-	?
Cc1ccc(C(=O)/C=C/c2cc(C#N)n(C)c2C)cc1	-	-	-	-
O=C1/C(=C/c2ccc(C(=O)O)cc2)CCC/C1=C\c1ccc(C(=O)O)cc1	-	1.5µM	-	2.1µM
N#Cc1c(N)nc(SCc2ccccc2)c(C#N)c1-c1ccco1	50µM	-	-	?
CCOC(=O)Cn1c(=O)oc2cc(S(=O)(=O)N3CCCC(C)C3)ccc21 (stereo unspecified)	-	-	-	-
CN([C@@H](C(=O)OC(C)(C)C)c1ccccc1)S(=O)(=O)c1cccc(S(=O)(=O)N(C)[C@@H](C(=O)OC(C)(C)C)c2ccccc2)c1	-	2.1µM	-	?
COc1ccccc1N1CCN(CCCCN2C(=O)C3CCCCN3C2=O)CC1 (stereo unspecified)	-	8.28µM	-	-
O=C1/C(=C/c2ccc(O)cc2)COc2ccccc21	?	-	-	-
CN(C)c1cccc(C(=O)NCc2ccc(Cl)cc2)c1	-	-	-	4.1µM
O=C(c1cc(-c2ccccc2Cl)on1)N1CCN(C(=O)c2ccco2)CC1	-	-	-	-
COC(=O)c1cccc(NC(=O)/C(=C\c2ccccc2)NC(=O)c2ccccc2Cl)c1	-	?	-	-
O=C1NC(=S)N/C1=C/c1cccnc1	-	?	-	-
O=C(Cn1nc2ccccc2n1)N/N=C/c1cc([N+](=O)[O-])ccc1O	-	?	-	4.7µM
SMILES	Sm TGR block	Pf growth 96h	SARS PLpro yeast	Pf growth 48h
COc1ccc(/C=C2\CCC/C(=C\C=N\N(C)C)C2=O)cc1	-	?	-	-
CCOC(=O)c1c(S(=O)(=O)N2CCCCC2C)c(C)n(C)c1C (stereo unspecified)	-	1.65µM	-	-
CN1C(=O)N(C)C(NC(=O)Nc2ccccc2)C1NC(=O)Nc1ccccc1 (stereo unspecified)	-	2.3µM	-	-
COC(=O)c1c(NC(=O)c2ccccc2)sc(C(N)=O)c1C	-	-	-	-
Cc1ccc(-n2c(O)c(/C=C3/C(c4ccccc4)=Nc4ccccc43)c(=O)[nH]c2=O)cc1	?	7.4µM	-	8.3µM
COc1ccc(CC(=O)N/N=C(\C)c2cccs2)cc1	-	-	-	-
COC(=O)C1=C(O)/C(=C\c2sccc2C)N=C1C	-	-	-	-
COc1ccc(OC)c(S(=O)(=O)N2CCC(C(=O)NCc3ccc4c(c3)OCO4)CC2)c1	-	?	-	-
COC(=O)c1c(NC(=O)c2ccccc2)sc(C(=O)c2ccccc2)c1C	-	9.3µM	-	?
CCN(CC)C(=O)c1sc(NC(=O)c2cccnc2)c(C(=O)OC)c1C	-	2.9µM	-	-

High-throughput results deposited in PubChem BioAssay by National Center for Advancing Translational Sciences (NCATS).
